Results filed as inconclusive are left out. A call without a number means that no potency is given here. Unmarked numbers belong to inactive results. Activity calls are given as the source filed them. The call rests on the fitted dose curve; in most records, active means well fitted inhibition curve with a large enough effect; inconclusive means small, poorly fitted or top-dose-only effect; inactive means flat fitted curve, though single readings scatter.
Tests used:
[1] = test system: CRL-7250; experiment: Cytotoxic Profiling of Annotated Libraries Using Quantitative High-Throughput Screening (AID 1296008); details: Five cell lines viability, CellTiter-Glo ATP luminescence, 48-72 h; max response: stronger effect = lower value; further: potency means the concentration at half of the fitted maximal effect
Summary of the method: (§1)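 Compounds were pin-transferred onto cells and incubated 48 or 72 hr at 37 degree Celsius, 95% humidity. CellTiter-Glo was added, plates sat 10 min at room temperature, then ATP-coupled luminescence was imaged as the viability read-out.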

[2] = test system: HEK293; experiment: as above; details: Five cell lines viability, CellTiter-Glo ATP luminescence, 48-72 h; max response: stronger effect = lower value
Summary of the method: as §1

[3] = test system: HaCat; experiment: as above; details: Five cell lines viability, CellTiter-Glo ATP luminescence, 48-72 h; max response: stronger effect = lower value
Summary of the method: as §1

[4] = test system: KB-3-1; experiment: as above; details: Five cell lines viability, CellTiter-Glo ATP luminescence, 48-72 h; max response: stronger effect = lower value
Summary of the method: as §1

[5] = test system: NIH3T3; experiment: as above; details: Five cell lines viability, CellTiter-Glo ATP luminescence, 48-72 h; max response: stronger effect = lower value
Summary of the method: as §1

[6] = test system: CRL-7250; experiment: qHTS assay to identify novel small-molecules to repurpose for Merkel cell carcinoma treatment (AID 1296009); details: MCC and control cell lines, CellTiter-Glo viability, 72 h; at 44.8 µM (top of the series) unless noted
Summary of the method: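 Luminescence from CellTiter-Glo, read 10 min after addition at room temperature, reported viability following a 72 hr, 37 degree celsius treatment with NPC or MIPE compounds in titration; values normalized to plate controls.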
Further: nearly all actives have a fitted effect of over 60% in size.

CC(=O)OC1CC(O)C2(C)C(CC(OC(C)=O)C3(C)C2CCC2(C)C(c4ccoc4)C(=O)C4OC423)C1(C)C (stereo unspecified)
max response [1]: -9.87% | outcome [2]: inactive | max response [3]: -22.5% | max response [4]: 8.18% | max response [5]: -1.6%

CCN1C[C@]2(COC)[C@H](O)C[C@H](OC)[C@]34[C@@H]5C[C@]6(O)[C@H](OC(=O)c7ccccc7)[C@@H]5[C@@](O)([C@H]([C@H](OC)[C@H]23)[C@@H]14)[C@@H](O)[C@@H]6OC
outcome [1]: inactive | outcome [2]: inactive | max response [3]: 1.58% | max response [4]: 2.1% | outcome [5]: inactive | outcome [6]: inactive

COC1CC(OC2CCC3(C)C(CCC4C3CCC3(C)C(C5=CC(=O)OC5)C(OC(C)=O)CC43O)C2)OC(C)C1OC1OC(CO)C(O)C(O)C1O (stereo unspecified)
Potency [1]: 544 nM (active) | Potency [2]: 1220 nM (active) | Potency [3]: 2430 nM (active) | Potency [4]: 1090 nM (active) | outcome [5]: inactive

N#CC(OC1OC(COC2OC(CO)C(O)C(O)C2O)C(O)C(O)C1O)c1ccccc1 (stereo unspecified)
outcome [1]: inactive | outcome [2]: inactive | outcome [3]: inactive | max response [4]: 9.88% | outcome [5]: inactive | outcome [6]: inactive [at 17.4 µM]

C[C@H]1C(=O)O[C@H]2[C@H](O)[C@]34C5OC(=O)[C@]3(O[C@@H]3OC(=O)[C@H](O)C34[C@H](C(C)(C)C)[C@H]5O)C12O (stereo partly specified)
outcome [1]: inactive | max response [2]: -8.69% | outcome [3]: inactive | outcome [4]: inactive | outcome [5]: inactive | outcome [6]: inactive [at 17.4 µM]

CCCN1CCO[C@H]2c3cc(O)ccc3OC[C@@H]21
outcome [1]: inactive | outcome [2]: inactive | max response [3]: 3.96% | outcome [4]: inactive | outcome [5]: inactive | outcome [6]: inactive

COc1c(C(C)C)cc2c(c1O)[C@@]1(C(=O)O)CCCC(C)(C)C1CC2 (stereo partly specified)
outcome [1]: inactive | outcome [2]: inactive | max response [3]: 0.977% | outcome [4]: inactive | max response [5]: 0.972% | outcome [6]: inactive

O=C(N1CCOCC1)N1CCN(c2ccc(Cl)cc2)CC1
outcome [1]: inactive | max response [2]: -0.253% | outcome [3]: inactive | max response [4]: 6.75% | outcome [5]: inactive | outcome [6]: inactive

CN1C(=O)c2ccccc2NC(=O)C1Cc1ccccc1 (stereo unspecified)
max response [1]: 3.07% | outcome [2]: inactive | max response [3]: 2.89% | max response [4]: 3.82% | max response [5]: -1.81%

From PubChem BioAssay (NCATS)
